The source of these data is PubChem BioAssay (Tox21).

A short description of experiment [1]: qHTS RealTime-Glo MT Cell Viability Assay in HepG2 cells - 40 hour (AID 1224870). Further: nearly all actives have a fitted effect of over 50% in size. Further: potency means the concentration at half of the fitted maximal effect. The gist of the method: (§1)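 HepG2 cells (600/well) mixed with RealTime-Glo MT reagent, settled 5 h at 37 C/5% CO2 before compound addition. Nonlytic NanoLuc luminescence from viable-cell prosubstrate reduction read repeatedly during 40 h treatment at 37 C.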
Experiment [2] can be described thus: A CellTox Green Cytotoxicity Assay to monitor cytotoxicity in HEK293 cells - 40 hour (AID 1224871). Further: nearly all actives have a fitted effect of over 45% in size. Further: potency means the concentration at half of the fitted maximal effect. The gist of the method:
(§2)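 HEK293 cells, 600/well, were preincubated 5 hours and then exposed to compounds at 37 C for up to 40 hours. A cell-impermeant cyanine dye staining dead-cell DNA was read by fluorescence at 0, 8, 16, 24, 32 and 40 h time points.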

The nature of experiment [3]: qHTS RealTime-Glo MT Cell Viability Assay in HEK293 cells - 16 hour (AID 1224872). Further: nearly all actives have a fitted effect of over 50% in size. Further: potency means the concentration at half of the fitted maximal effect. The gist of the method:
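Cells + reagent dispensed (600 cells/well, HEK293) → 5 h at 37 C/5% CO2 → 23 nL compound in DMSO pinned → 40 h at 37 C → luminescence read at 0, 8, 16, 24, 32, 40 h.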
On the technique in general: qHTS replaces the single test concentration by a dilution series.

The nature of experiment [4]: qHTS RealTime-Glo MT Cell Viability Assay in HEK293 cells - 40 hour (AID 1224874). Further: nearly all actives have a fitted effect of over 50% in size. Further: potency means the concentration at half of the fitted maximal effect. Particulars: RealTime-Glo luminescence; max response: hits give low values. The gist of the method: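 600 cells/well were plated with the nonlytic NanoLuc/prosubstrate reagent, pre-incubated 5 h, then given 23 nL of compound in DMSO. Incubation at 37 C for 40 h, with luminescence from viable-cell-reduced substrate read repeatedly from 0 h.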

Experiment [5] in a line: A CellTox Green Cytotoxicity Assay to monitor cytotoxicity in HEK293 cells - 24 hour (AID 1224875). Further: nearly all actives have a fitted effect of over 45% in size. Further: potency means the concentration at half of the fitted maximal effect. On activity change: series mostly up to about 77 µM. The gist of the method: as §2
Experiment [6] can be described thus: A CellTox Green Cytotoxicity Assay to monitor cytotoxicity in HepG2 cells - 16 hour (AID 1224876). Further: nearly all actives have a fitted effect of over 45% in size. Further: potency means the concentration at half of the fitted maximal effect. The gist of the method:
(§3)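 HepG2 cells, 600/well, preincubated 5 h with CellTox Green dye, then exposed to Tox21 compounds in DMSO at 37 C for up to 40 h. Dead-cell DNA fluorescence read at the indicated time point.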

A short description of experiment [7]: qHTS RealTime-Glo MT Cell Viability Assay in HepG2 cells - 32 hour (AID 1224877). Further: nearly all actives have a fitted effect of over 55% in size. Further: potency means the concentration at half of the fitted maximal effect. The gist of the method: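 Real-time, nonlytic viability: 600 HepG2 cells/well mixed with NanoLuc enzyme plus prosubstrate; 5 h settle, compound (DMSO) added by pintool; luminescence monitored over 40 h at 37 C.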
A short description of experiment [8]: A CellTox Green Cytotoxicity Assay to monitor cytotoxicity in HepG2 cells - 24 hour (AID 1224878). Further: nearly all actives have a fitted effect of over 45% in size. Further: potency means the concentration at half of the fitted maximal effect. The gist of the method:
as §3

The nature of experiment [9]: qHTS RealTime-Glo MT Cell Viability Assay in HepG2 cells - 8 hour (AID 1224873). Further: nearly all actives have a fitted effect of over 55% in size. The gist of the method: as §1
The nature of experiment [10]: A CellTox Green Cytotoxicity Assay to monitor cytotoxicity in HepG2 cells - 40 hour (AID 1224879). Further: nearly all actives have a fitted effect of over 40% in size. Further: potency means the concentration at half of the fitted maximal effect. The gist of the method:
as §3

Records with an inconclusive call do not appear. Values without a mark were called inactive. Activity calls are given as the source filed them. The call rests on the fitted dose curve; in most records, active means well fitted curve in the direction sought with a large enough effect in the repeat runs; inconclusive means weak or mixed curves; inactive means no such curve, though single readings can be large; an effect the other way counts as inactive or inconclusive.
On the % scale 0 is the no-effect control and ±100 the full control effect.

With `CCN(CC)C(=O)/C(C#N)=C/c1cc(O)c(O)c([N+](=O)[O-])c1`, the Potency result in [1], in experiment [2], in [3], in experiment [5], in experiment [6] and in experiment [7] was “inactive” in each case. In experiment [8], the Potency entry was “inactive”. Also, the max response in experiment [4] was 29.1%.
As for `CCO[Si](C)(CCCOCC1CO1)OCC` (centres undefined), the Potency entry in experiment [1], in [2], in experiment [3], in experiment [9], in experiment [5] and in [6] was “inactive” in each case. Besides, the Potency entry in [8] and in experiment [10] was “inactive” each time.
Regarding `CC1CCCC(=O)C1=O` (centres undefined), the Potency result in [1], in experiment [2], in experiment [3], in experiment [9], in experiment [6] and in [7] was “inactive” throughout.
Consider `CN=C(N)NC(=O)Nc1c(C)cccc1C`, for which the Potency entry in experiment [1], in experiment [2], in [3], in experiment [9], in experiment [5] and in experiment [7] was “inactive” in each case. In addition, the Potency entry in [8] and in experiment [10] was “inactive” each time.
With `O=C(NS(=O)(=O)/C=C/c1ccccc1)c1ccc(F)cc1Cl`, the Potency result in experiment [1], in [2], in experiment [3], in experiment [5] and in [7] was “inactive” each time. The Potency in experiment [8] and in experiment [10] was 54.9 µM (active) in each case.
As to `COc1cc(S(=O)(=O)Nc2ccccc2)c(OC)cc1N`, the Potency entry in experiment [1], in [2], in experiment [3], in experiment [5], in [7] and in experiment [8] was “inactive” each time. The max response in experiment [4] was -20.8%.
Turning to `COC(=O)CC(C(C)=O)C(=O)OC` (centres undefined), the Potency entry in experiment [1], in [2], in [3], in [5], in experiment [6] and in [10] was “inactive” each time. Also, the max response in experiment [4] was 9.23%.
Take `[Cl][Nd]([Cl])[Cl]`: the Potency result in experiment [1], in experiment [2], in [3], in experiment [5], in experiment [8] and in experiment [10] was “inactive” throughout. Besides, in [4], the max response was 2.18%.
For `CC(C)(C)C(O)/C=C/c1ccc2c(c1)OCO2` (centres undefined), the Potency result in [1], in experiment [2], in experiment [3], in [6], in experiment [7] and in [8] was “inactive” in each case. The Potency result in experiment [10] is “inactive”. In addition, the max response in [4] was 1.57%.
Consider `CCCCCCCC(=O)OCCCCCC`, for which the Potency result in experiment [1], in [2], in experiment [9], in experiment [5], in experiment [6] and in experiment [7] was “inactive” each time. Also, in [8], the Potency entry was “inactive”. In [4], the Potency was 3.47 µM (active).
Take `CCCCCCCCCCCCCCN(C)C`: the activity change, negative = cytotoxic in experiment [1] was 10.3% [at 15.8 µM]; in experiment [7], 5.76% [at 15.8 µM]. For the same compound, the cytotoxicity increase was -34.7% [at 15.8 µM] in experiment [2] and -1.78% [at 15.8 µM] in experiment [6]. In experiment [9], the viability change, negative = cytotoxic is -0.602% [at 15.8 µM]. Further, the max response in [4] is -29.2%. Further, the cytotoxicity in experiment [8] was -3.33% [at 15.8 µM].
As for `CN(C)CC/C=C1\c2ccccc2Sc2ccc(Cl)cc21`, the Potency in experiment [1] was 23.9 µM (active); in experiment [2] it was 23.9 µM (active); in [4] it was 23.9 µM (active); in [5], 26.8 µM (active); in [6], 21.3 µM (active); in experiment [7], 23.9 µM (active). For the same compound, in experiment [10], the Potency is 21.3 µM (active).
`N[C@@H](Cc1cc(I)c(O)c(I)c1)C(=O)O`: the Potency entry in [1], in experiment [3], in experiment [9], in experiment [5], in experiment [6] and in experiment [10] was “inactive” throughout. Besides, the max response in experiment [4] was 3.01%.
As for `c1ccc(CNc2ncnc3c2ncn3C2CCCCO2)cc1` (centres undefined), the Potency result in experiment [1], in [2], in [9], in experiment [5], in experiment [6] and in experiment [7] was “inactive” throughout. In addition, the Potency entry in experiment [8] and in experiment [10] was “inactive” throughout.
Consider `CNc1c2c(nn1C)CCCC2`, for which the Potency entry in experiment [1], in [3], in [9], in experiment [5], in experiment [6] and in experiment [8] was “inactive” each time. In experiment [10], the Potency entry is “inactive”. In addition, the max response in [4] is -3.57%.
As to `COc1cc(C(C)=O)ccc1OCCCN1CCC(c2noc3cc(F)ccc23)CC1`, the Potency entry in experiment [1], in experiment [9], in [5] and in experiment [6] was “inactive” throughout. Further, the figures for the Potency in experiment [3] and in experiment [4] were 7.56 µM (active) and 10.7 µM (active), respectively.
Regarding `CCC(=O)OCc1ccc(OC)cc1`, the Potency entry in experiment [1], in experiment [3], in experiment [9], in [5], in experiment [6] and in experiment [7] was “inactive” in each case. Also, the Potency result in experiment [8] and in experiment [10] was “inactive” each time. Also, the max response in experiment [4] was 0.878%.
For the compound `CCOC(=O)c1c(N)sc2c1CCN(Cc1ccccc1)C2`, the Potency result in experiment [1], in [2], in experiment [9], in experiment [5], in experiment [6] and in [7] was “inactive” throughout. In addition, the Potency entry in experiment [8] is “inactive”. In [4], the Potency is 19 µM (active).
As to `CCCCCCC(O)CCCCCCCCCCC(=O)OC` (centres undefined), the Potency result in experiment [1], in experiment [2], in [3], in experiment [7] and in [8] was “inactive” in each case.
`CC(C)c1ccc(C#N)cc1`: the Potency result in [1], in experiment [2], in experiment [7] and in experiment [10] was “inactive” each time. Further, the Potency in experiment [4] was 15.5 µM (active).
Regarding `CC(CN(CCN(CC(C)OCCO)CC(C)OCCO)CC(C)OCCO)OCCO` (centres undefined), the Potency result in [1], in [9], in experiment [5], in experiment [6] and in experiment [7] was “inactive” in each case. In addition, the Potency in experiment [3] is 18.8 µM (active); in [4], 23.7 µM (active).
For `O=C1CC[C@@H](C(=O)O)N1`, the Potency result in [1], in experiment [3], in experiment [9], in experiment [5], in experiment [6] and in experiment [7] was “inactive” throughout. For the same compound, the Potency entry in experiment [8] and in experiment [10] was “inactive” in each case. Also, the max response in experiment [4] was 0.932%.
As for `Cc1ccc2nc(N)[nH]c(=O)c2c1Sc1ccncc1`, the Potency entry in [1], in [2], in [3], in [7], in experiment [8] and in [10] was “inactive” throughout.
For the compound `CC(CCc1ccc(O)cc1)NCCc1ccc(O)c(O)c1` (centres undefined), the Potency entry in [1], in [3], in experiment [9], in experiment [5], in experiment [6] and in experiment [7] was “inactive” in each case. Moreover, the Potency entry in experiment [8] and in experiment [10] was “inactive” each time. The max response in experiment [4] is -18.1%.
As for `Cc1ccc2c(c1[N+](=O)[O-])C(=O)c1ccccc1C2=O`, the Potency entry in experiment [1], in [2], in experiment [9], in experiment [5], in experiment [6] and in [7] was “inactive” in each case. In addition, the Potency entry in experiment [8] and in experiment [10] was “inactive” each time. Besides, the Potency in [4] was 0.958 µM (active).
